# This excerpt belongs to a sample that is enriched for hits.
# T cruzi growth-1: T. cruzi proliferation inhibition | T. cruzi beta-gal in NIH3T3, GalScreen luminescence, 90 h | AID 624255 | inhibition, % at 8.34 µM | hit rate 5.9% among 77,000;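 active = mean inhibition above about 93%, with at least 55% of replicates each passing it, limit read from the data, passing the limit was not always enough; inconclusive = only one of those two conditions holds; inactive = neither condition holds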
# C diff HTS: blocks growth of Clostridium difficile. Clostridium difficile clinical isolate growth, OD600, 24 h; active compounds read low. growth activity, negative = inhibition, % at 16 µg/mL (by protocol). hit rate 0.25% among 86,000;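 active = mean growth activity at or below -80% and every replicate also at or below -80%; inconclusive = mean at or below -80% but some replicate above -80%; inactive = mean growth activity above -80%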;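 also: 0% = DMSO wells and -100% = levofloxacin 16 µg/mL wells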
# T cruzi growth-2: inhibitors of T. cruzi proliferation; shares compounds with T cruzi growth-1; T. cruzi beta-gal in NIH3T3, GalScreen luminescence, 90 h; inhibition, % at 8.35 µM; hit rate 72% among 5,600; AID 651739;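 active = mean replicate inhibition above about 95% and at least 55% of replicates individually reaching it, limit read from the data; inconclusive = only one of the two criteria is met; inactive = neither criterion is met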
# T cruzi growth-3: blocks T. cruzi growth in NIH3T3 host cells; T. cruzi beta-gal in NIH3T3, GalScreen luminescence, 90 h; hit rate 21% among 5,600; shares compounds with T cruzi growth-1; inhibition, % at 2.09 µM;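 active = mean inhibition above about 95%, with at least 55% of replicates also reaching it, limit read from the data; inconclusive = meets just one of the two conditions; inactive = meets neither condition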;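 also: plate controls were neutral control median for no effect and positive control median for full effect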
# 3T3 cytotox: cytotoxicity in mouse NIH/3T3 fibroblasts; shares compounds with T cruzi growth-1; cytotoxicity (signal decrease), % at 8.35 µM; hit rate 14% among 5,600; NIH/3T3 viability, CellTiter-Glo ATP luminescence, 90 h;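 active = mean signal decrease across replicates above about 35% based on untreated-well scatter, with enough replicates individually passing, limit read from the data; inconclusive = no rule stated though some were filed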;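 also: 0% = median of neutral control wells and 100% = median of positive control wells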
# 3T3 cytotox 2: cytotoxicity in mouse NIH/3T3 fibroblasts; inhibition, % at 24.9 µM; shares compounds with T cruzi growth-1; NIH/3T3 viability, CellTiter-Glo ATP luminescence, 90 h; hit rate 56% among 5,600;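 active = mean loss of cell viability signal at or above a set limit, and enough replicates individually reaching it; inconclusive = meets only the mean limit or only the replicate share; inactive = meets neither condition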;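 also: 0% = median of neutral control wells and 100% = median of positive control wells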
# Starred values were filed as active, the others as inactive; ? = inconclusive; / = no result shown.
SMILES,T cruzi growth-1,C diff HTS,T cruzi growth-2,T cruzi growth-3,3T3 cytotox,3T3 cytotox 2
Cc1ccc(S(=O)(=O)N(C)C[C@H]2Oc3ccc(NS(=O)(=O)c4c(C)noc4C)cc3C(=O)N([C@@H](C)CO)C[C@H]2C)cc1,5.7,-6.6,/,/,/,/
CCC(=O)N1[C@H](CO)[C@@H](c2ccccc2)C12CN(C(=O)NC1CCCC1)C2,/,-4.7,/,/,/,/
COc1cccc(C#Cc2cnc3c(c2)C(=O)N([C@@H](C)CO)C[C@@H](C)[C@H](CN(C)C(=O)C2CCCCC2)O3)c1,85.4*,8.8,100.0*,83.6,29.3,100.5*
CO[C@H]1CN(C)C(=O)c2ccc(NC(=O)NC(C)C)cc2OC[C@@H](C)N(Cc2ccccn2)C[C@@H]1C,100.5*,/,59.9,-41.7,15.4,6.7
CC(C)CC#Cc1ccc2c(c1)O[C@H](CN(C)C(=O)c1cccc(F)c1)[C@@H](C)CN([C@H](C)CO)S2(=O)=O,120.0*,5.5,108.8*,83.6,3.9,105.1*
CN1c2ccc(C3=CCCCC3)cc2[C@@H]2[C@@H](CCN2C(=O)C2CCOCC2)[C@H]1CO,105.4*,-8.8,101.8*,73.4,5.3,17.8
CN1C(=O)c2cc(NC(=O)c3ccccc3F)ccc2OC[C@@H]2O[C@@H](CC(=O)NCc3ccc4c(c3)OCO4)CC[C@@H]21,18.4,-7.7,/,/,/,/
O=C(C[C@@H]1CC[C@H]2[C@@H](COC[C@@H](O)CN2S(=O)(=O)c2ccc(Cl)cc2)O1)NCc1ccc(Cl)c(Cl)c1,88.0,/,/,/,/,/
CCCC#Cc1ccc([C@H]2[C@H](CO)N3CCCCN(Cc4ccncc4)C[C@@H]23)cc1,106.7*,-0.4,99.9*,45.8,33.9,85.9*
CC(C)CC#Cc1ccc2c(c1)O[C@@H](CN(C)C(=O)C1CCOCC1)[C@@H](C)CN([C@H](C)CO)S2(=O)=O,83.9,0.9,/,/,/,/
C[C@@H]1CN([C@@H](C)CO)C(=O)c2cccc(NC(=O)c3cnccn3)c2O[C@H]1CN(C)Cc1ccc(C(=O)Nc2ccccc2N)cc1,112.4*,5.7,106.7*,85.0,33.4,41.9*
COc1ccc(C#Cc2ccc3c(c2)O[C@@H](CN(C)C)[C@@H](C)CN([C@@H](C)CO)S3(=O)=O)cc1,51.4,4.8,/,/,/,/
Cc1ccc(S(=O)(=O)N2C[C@@H](O)COC[C@H]3O[C@H](CC(=O)NCc4ccc(Cl)c(Cl)c4)CC[C@@H]32)cc1,58.0,/,/,/,/,/
C[C@@H]1CCCCO[C@H](CN(C)S(=O)(=O)c2ccccc2)[C@H](C)CN([C@H](C)CO)C(=O)c2cc(NC(=O)Nc3ccccc3)ccc2O1,102.6*,/,113.3*,60.7,17.8,33.6*
COc1cccc(-c2ccc3c(c2)O[C@@H](CN(C)C(=O)c2ccccc2F)[C@H](C)CN([C@H](C)CO)S3(=O)=O)c1,/,1.3,/,/,/,/
CO[C@@H]1CN(C)C(=O)c2cc(NS(=O)(=O)c3cccc(Cl)c3)ccc2OC[C@@H](C)NC[C@H]1C,-40.0,/,/,/,/,/
CN(C)C(=O)c1ccc(-c2ccc([C@H]3[C@H]4CN(C(=O)C5CCCC5)CCCCN4[C@H]3CO)cc2)cc1,32.1,-6.4,/,/,/,/
CC(C)C#Cc1cnc2c(c1)C(=O)N([C@H](C)CO)C[C@H](C)[C@H](CN(C)C(=O)Cc1ccncc1)O2,71.9,1.7,/,/,/,/
COc1ccccc1-c1ccc2c(c1)O[C@@H](CN(C)S(=O)(=O)c1ccccc1)[C@@H](C)CN([C@H](C)CO)S2(=O)=O,89.7*,14.2,105.1*,58.2,59.8*,48.9*
OC[C@@H]1[C@@H](c2ccc(-c3ccc(F)cc3)cc2)[C@H]2CN(Cc3ccncc3)CCCCN12,76.8,-0.4,/,/,/,/
O=C(CCN1CCCCC1)NCC[C@H]1CC[C@H](NS(=O)(=O)c2cccc(Cl)c2)[C@@H](CO)O1,-20.2,/,/,/,/,/
COCC#Cc1ccc2c(c1)O[C@H](CN(C)C(=O)CC1CC1)[C@H](C)CN([C@H](C)CO)S2(=O)=O,71.0,-1.8,/,/,/,/
COc1cccc(NC(=O)N2CC(=O)N3[C@H](C2)[C@H](c2ccc(Br)cc2)[C@@H]3CO)c1,/,0.5,/,/,/,/
CCCC#Cc1ccc2c(c1)O[C@@H](CN(C)Cc1ccncc1)[C@H](C)CN([C@@H](C)CO)S2(=O)=O,120.9*,15.5,101.0*,107.1*,62.9*,103.7*
O=C(c1ccc(F)cc1)N1CCCCN2[C@H](CO)[C@@H](c3ccc(C#CC4(O)CCCC4)cc3)[C@@H]2C1,77.8,-0.1,/,/,/,/
SMILES,T cruzi growth-1,C diff HTS,T cruzi growth-2,T cruzi growth-3,3T3 cytotox,3T3 cytotox 2
C[C@H](CO)N1C[C@H](C)[C@H](CN(C)C(=O)Nc2ccccc2)OCCCC[C@H](C)Oc2ccc(NC(=O)Nc3ccc(F)cc3)cc2C1=O,82.7,/,/,/,/,/
CC=Cc1ccc2n(c1=O)C[C@H]1[C@H](CO)[C@@H](C(=O)NCc3ccccc3)N(S(C)(=O)=O)[C@@H]21 (mixture of isomers),58.9,-2.1,/,/,/,/
CCc1cnc(N2[C@H](C#N)[C@H](c3ccc(C#Cc4ccccc4F)cc3)[C@H]2CO)s1,99.9*,3.9,91.1,105.6*,-9.4,94.9*
C[C@H](CO)N1C[C@H](C)[C@H](CN(C)Cc2ccc(Cl)c(Cl)c2)Oc2c(NC(=O)Nc3ccc(F)cc3)cccc2C1=O,60.4,/,/,/,/,/
CC(=O)N(C)C[C@H]1Oc2cc(C#CC3CCCC3)ccc2S(=O)(=O)N([C@@H](C)CO)C[C@@H]1C,93.5,-3.0,/,/,/,/
O=C(C[C@H]1C=C[C@H](NS(=O)(=O)c2ccc(F)cc2)[C@@H](CO)O1)N1CCC(Cc2ccccc2)CC1,69.7,-0.1,/,/,/,/
COc1cccc(NC(=O)N(C)C[C@@H]2Oc3ncc(C#Cc4ccccc4)cc3C(=O)N([C@@H](C)CO)C[C@H]2C)c1,117.7*,-6.2,111.0*,102.7*,6.3,3.0
C[C@H](CO)N1C[C@H](C)[C@@H](CN(C)C(=O)NC2CCCCC2)OCCCC[C@H](C)Oc2ccc(NC(=O)c3ccccc3)cc2C1=O,36.3,-7.4,/,/,/,/
CCS(=O)(=O)N1CCCCN2[C@H](C1)[C@H](c1ccc(-c3cccc(C#N)c3)cc1)[C@@H]2CO,107.4*,-0.7,24.5,-15.2,10.9,20.4
Cc1cccc(-c2ccc([C@H]3[C@H]4CN(C(=O)c5ccc6c(c5)OCO6)CCCCN4[C@H]3CO)cc2)c1,116.0*,-3.6,105.0*,56.6,30.8,106.1*

# Compound activity deposited in PubChem by Broad Institute.
